PGC1a acetyl inh – inhibitors of PGC1a acetylation signal, primary screen, cell-based, U2OS, AlphaScreen, inhibitor mode; AID 651687, 2012; inhibition, % at 15.6 µM; AlphaScreen anti-acetyl-lysine; with virally co-expressed GCN5 acetyltransferase; hit rate 0.17% among 350,000;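 active = every replicate shows inhibition of at least 40%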;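 also: 0% = neutral control wells and 100% = positive control wells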
EWS-Fli block – EWS/Fli-driven NR0B1 reporter inhibitors, primary screen, A673 cells, NR0B1 luciferase, luminescence, MLPCN library; viability-normalised; inhibition, % at 12.6 µM; hit rate 0.67% among 350,000;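 active = mean inhibition of at least 50% after viability correction, with every replicate also passing that limit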;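 also: firefly luciferase signal divided by Alamar Blue viability fluorescence both relative to DMSO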
Ecoli rRNA inh – reduced GFP signal of wild-type E. coli, primary screen, bacterial rRNA inhibitor project, GFP/RFP fluorescence, OD600, single point; E. coli WT GFP vs humanized-ribosome RFP mutants, 24 h; hits give low values; DMSO median 0, no signal -100; GFP signal change (wild-type ribosome), % (no concentration beside the values); hit rate 1.6% among 350,000;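 active = significant combined selectivity score with lowered wild-type GFP, culture density cut under 30%, mutant RFP and density less affected; inactive = any of these conditions unmet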
SIRT5 block – SIRT5 desuccinylase inhibitors, primary screen, biochemical, fluorescence imaging, single point, set 5; Purified SirT5, succinyl-peptide AMC, trypsin-coupled fluorescence; inhibition, % at 15 µM; hit rate 1.1% among 330,000; AID 652115, 2013; in the data active = inhibition above about 15%
Target sequence (Q9NXA8 whole entry, looked up): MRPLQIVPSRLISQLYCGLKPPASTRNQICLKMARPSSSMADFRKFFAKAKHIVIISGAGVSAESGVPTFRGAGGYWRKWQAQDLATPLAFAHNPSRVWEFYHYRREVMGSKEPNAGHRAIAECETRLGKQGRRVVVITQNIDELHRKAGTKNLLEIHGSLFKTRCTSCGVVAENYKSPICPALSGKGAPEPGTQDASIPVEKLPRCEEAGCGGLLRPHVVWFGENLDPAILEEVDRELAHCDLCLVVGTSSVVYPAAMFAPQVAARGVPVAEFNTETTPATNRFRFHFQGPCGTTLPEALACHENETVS
PAX8 reporter – inhibitors of PAX8-driven TPO luciferase reporter, primary screen, RMG-I cells, single concentration. SteadyGlo, 24 h. inhibition, % at 12.6 µM. hit rate 1.2% among 360,000;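 active = mean replicate inhibition at least 60% with every replicate also reaching 60%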;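 also: luciferase light reporting Pax8 driven TPO promoter activity; plate controls were median of neutral control wells for no effect and mitoxantrone controls for full effect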
LGR2 inh – inhibitors of bursicon-induced LGR2 CRE-luciferase signal, primary screen, cell-based, HEK293, CRE-luciferase reporter, bursicon stimulation; Drosophila bursicon receptor LGR2 (rickets); bursicon-stimulated, 4 h; inhibition, % at 9.99 µM; hit rate 0.35% among 380,000;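 active = drop in luminescence signal, shown as inhibition above about 50% in the replicate tests, limit read from the data, passing the limit was not always enough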;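 also: agonist challenge used bursicon conditioned medium at about half maximal strength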
An asterisk follows results filed as active; . = not tested or not shown. This is a sample that favours compounds with a hit; in the whole collection about 3.4% have one here.

SMILES | PGC1a acetyl inh | EWS-Fli block | Ecoli rRNA inh | SIRT5 block | PAX8 reporter | LGR2 inh
CCNC(=O)C[C@H]1CC[C@H]2[C@@H](COC[C@@H](O)CN2Cc2ccncc2)O1 | -2 | -5 | 4 | -1 | -8 | -8
CCCNC(=O)Nc1ccc2c(c1)C(=O)N(C)C[C@@H](OC)[C@H](C)CN(Cc1ccc(-c3ccccn3)cc1)[C@H](C)CO2 | 12 | -10 | -1 | 7 | . | -15
C[C@H](CO)N1C[C@H](C)[C@@H](CN(C)C(=O)C2CCCCC2)OCCCC[C@H](C)Oc2ccc(NS(=O)(=O)c3ccc(Cl)cc3)cc2C1=O | 6 | -11 | -2 | 5 | 88* | 10
CC(C)NC(=O)Nc1ccc2c(c1)C(=O)N([C@@H](C)CO)C[C@H](C)[C@H](CN(C)C(=O)NC(C)C)OCCCC[C@@H](C)O2 | 3 | . | 5 | 24* | -20 | 10
COc1cccc(C#Cc2ccc([C@H]3[C@@H](CO)N4C(=O)CN(C(=O)c5ccncc5)C[C@H]34)cc2)c1 | -6 | -2 | 1 | 2 | 22 | -7
O=C(O)c1ccc(S(=O)(=O)N(Cc2ccc(F)cc2)C2CCCCC2)cc1 | 2 | 10 | -22* | -3 | 18 | .
Cc1noc(C)c1CSCC(=O)Nc1nc2ccccc2s1 | . | -3 | -23* | -7 | -4 | -7
COc1ccc2oc(C)c(C(N)=O)c2c1 | -9 | . | . | . | . | .
CCn1c(-c2ccc3[nH]c(C)c(C)c3c2)n[nH]c1=S | -18 | -1 | -12 | 3 | . | -11
CCOc1ccc(N(Cc2ccc(OC)cc2)C(=O)c2ccco2)cc1 | -3 | -1 | -1 | 0 | -2 | -7
CCOc1ccccc1CNC(=O)C1CCN(c2nnc(C)c3c(C)n(-c4ccc(C)cc4)nc23)CC1 | 36 | 59* | -3 | 9 | 79* | 16
COc1ccc2c3c([nH]c2c1)[C@H](CO)N(C(=O)CN(C)C)CC31CN(Cc2ccccc2Cl)C1 | -36 | -10 | -12 | . | . | 6
C[C@H](CO)N1C[C@H](C)[C@H](CN(C)C(=O)NC2CCCCC2)Oc2ccc(NC(=O)Nc3ccc(C(F)(F)F)cc3)cc2CC1=O | -2 | 3 | 4 | 3 | 5 | 4
N#CCC(=O)Nc1ccc(C(=O)OCC(=O)Nc2ccc3ccccc3c2)cc1 | 5 | -7 | -18* | 2 | 4 | 5
Cc1ccc(S(=O)(=O)N[C@H]2CC[C@@H](CC(=O)NCCN3CCCCC3)O[C@H]2CO)cc1 | 3 | -4 | 1 | -1 | -2 | -6
C[C@H](CO)N1C[C@H](C)[C@@H](CN(C)C(=O)c2ccc(F)cc2)Oc2cc(C3=CCCCC3)ccc2S1(=O)=O | -11 | 27 | -9 | 7 | 17 | 6
O=C(N/N=C/c1ccco1)c1ccncc1 | 12 | . | . | . | . | .
Cc1ccc(S(=O)(=O)NC(=O)Nc2ccc(C)cn2)cc1 | . | -11 | 2 | 98* | 0 | -22
COC(=O)[C@]12CCCCC=C1N(Cc1cccc3ccccc13)C(=O)[C@H](CC(=O)NCc1ccc(OC)c(OC)c1)C2 | . | 23 | 6 | 1 | 43 | 89*
O=C1c2ccccc2C(=O)N1CCCc1c[nH]c2ccccc12 | -1 | . | . | . | -35 | -18
CCCNC(=O)C[C@H]1CC[C@H]2[C@H](COc3ccc(NC(=O)Nc4cccc(C)c4)cc3C(=O)N2C)O1 | -11 | -7 | 0 | -1 | 10 | 7
COc1cc(/C=C(\C#N)C(=O)NC2CCCCC2C)ccc1OS(=O)(=O)c1ccc(C)cc1 (stereo not given) | . | . | . | . | 1 | 39
COc1ccc(NC(=S)Nc2ncccc2C)c(OC)c1 | . | -35 | -31* | 0 | . | -39
Cc1c(NC(=S)NC(=O)c2sc3ccccc3c2Cl)cccc1C(=O)O | . | -48 | -6 | 36* | -88 | 32
CCOC(=O)Cc1csc(NC(=O)Cc2ccc(Br)cc2)n1 | . | 4 | -25 | -1 | -12 | -2
SMILES | PGC1a acetyl inh | EWS-Fli block | Ecoli rRNA inh | SIRT5 block | PAX8 reporter | LGR2 inh
Cc1csc(N2CCCC2=O)n1 | 5 | 6 | 11 | 21* | -1 | -8
C[C@@H]1CN([C@H](C)CO)C(=O)c2cc(NC(=O)Nc3ccc(C(F)(F)F)cc3)ccc2O[C@@H](C)CCCCO[C@H]1CN(C)Cc1ccc(Cl)c(Cl)c1 | 1 | 1 | -5 | -4 | 91* | 2
COC(=O)c1cc(C(=O)N2CCN(c3cccc(C)c3C)CC2)cc([N+](=O)[O-])c1 | . | 56* | -8 | -2 | 25 | 14
O=C(/C=C/c1cccnc1)/C=C/c1cccnc1 | 81* | 73* | -5 | -5 | 92* | 15
O=C(C[C@H]1C=C[C@@H](NS(=O)(=O)c2ccc(F)cc2)[C@@H](CO)O1)NCCN1CCCCC1 | 1 | 4 | -1 | -6 | -10 | -5
COc1ccc(CN(C)C[C@H]2OCCCC[C@@H](C)Oc3ccc(NS(=O)(=O)c4ccc(C)cc4)cc3C(=O)N([C@@H](C)CO)C[C@@H]2C)cc1 | 6 | -24 | 3 | 0 | -42 | -7
CCc1cccc(C)c1N=Cc1c(O)c2ccccc2oc1=O | . | 4 | -24* | -4 | 9 | -8
Cc1cc(NC2CCCC2)n2ncc(-c3ccccc3)c2n1 | 5 | 62* | -12 | -6 | -2 | 63*
C[C@H](CO)N1C[C@H](C)[C@@H](CN(C)C(=O)c2ccccc2)OCCCC[C@H](C)Oc2ccc(NC(=O)C3CCCCC3)cc2C1=O | 12 | 13 | -3 | 1 | -2 | -9
CCC[C@@H](CN[C@@H](CNC)[C@H](C)CC)NCC1CCC(C(C)(C)C)CC1 (stereo not given in full) | -15 | 56* | -26 | . | 93* | 8
Cc1ccc(S(=O)(=O)N(C)C[C@@H]2OCCCC[C@@H](C)Oc3ccc(NS(=O)(=O)c4ccccc4)cc3C(=O)N([C@H](C)CO)C[C@H]2C)cc1 | -8 | 2 | 0 | 22* | 16 | 8
CO[C@@H]1CN(C)C(=O)c2ccc(NC(=O)NC(C)C)cc2OC[C@@H](C)N(Cc2cncnc2)C[C@H]1C | 11 | 4 | 0 | . | . | -10
Cc1cccc(CN2CCN(C3CN(Cc4cn(Cc5cccc(Cl)c5)nn4)S(=O)(=O)C3)CC2)c1 (stereo not given) | . | 8 | -36* | 3 | -8 | -16
NCCCn1c(C(=O)c2cc(Cl)c(N)c(Cl)c2)c2ccc([N+](=O)[O-])cc2[n+]1[O-] | 54* | 55* | -5 | . | 70* | 18
CCOC(=O)c1sc2nc(C)nc(NCc3ccccc3OC)c2c1C | 63* | 29 | -2 | -3 | 34 | -12
O=C(CSc1ccncc1)Nc1ccc(S(=O)(=O)Nc2nccs2)cc1 | . | -7 | 5 | . | -8 | 7
CCCNC(=O)Nc1ccc2c(c1)C(=O)N(C)C[C@H](OC)[C@@H](C)CN(Cc1ccc(-c3ccccn3)cc1)[C@H](C)CO2 | 12 | 16 | -4 | 10 | . | 12
COc1ccc(Cc2nc3ccc(C(=O)NCc4cc(C)no4)cc3o2)cc1OC | . | -9 | 7 | -2 | 9 | 10
